Compound activity deposited in PubChem BioAssay by National Center for Advancing Translational Sciences (NCATS).
p53 reactivator: re-activators of mutant p53; H1299 p53-A138V BP100-luciferase reporter, luminescence, 24 h; Potency, µM (titrated, usually from 92.2 µM), without a hit: at the top dose activity change, positive = activation, usual class: activators; hit rate 0.063% among 320,000; AID 504706; further: potency means the concentration at half of the fitted maximal effect; % of control where 0% means no effect; nearly all actives have a fitted effect of over 45% in size
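p53-null H1299 cells stably carrying temperature-sensitive p53-A138V and a BP100-luciferase reporter were pinned with compounds (4-point, 1:5 series) and held 24 hrs at 37 deg C. Luminescence was read 10 min after detection reagent.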
RORg inh: inhibitors of mouse ROR gamma transcriptional activity; Drosophila S2 Gal4-RORgamma UAS-luciferase reporter, 20 h; hit rate 5.4% among 310,000; Potency, µM (titrated, usually from 53.6 µM), for inactives: at the top dose activity change, negative = inhibition, hits mostly inhibitors; P51450; AID 2551; further: potency means the concentration at half of the fitted maximal effect; on the % scale 0 is the no-effect control and ±100 the full control effect; nearly all actives have a fitted effect of over 60% in size
Target sequence (P51450 whole entry, looked up, the tested form may be a part): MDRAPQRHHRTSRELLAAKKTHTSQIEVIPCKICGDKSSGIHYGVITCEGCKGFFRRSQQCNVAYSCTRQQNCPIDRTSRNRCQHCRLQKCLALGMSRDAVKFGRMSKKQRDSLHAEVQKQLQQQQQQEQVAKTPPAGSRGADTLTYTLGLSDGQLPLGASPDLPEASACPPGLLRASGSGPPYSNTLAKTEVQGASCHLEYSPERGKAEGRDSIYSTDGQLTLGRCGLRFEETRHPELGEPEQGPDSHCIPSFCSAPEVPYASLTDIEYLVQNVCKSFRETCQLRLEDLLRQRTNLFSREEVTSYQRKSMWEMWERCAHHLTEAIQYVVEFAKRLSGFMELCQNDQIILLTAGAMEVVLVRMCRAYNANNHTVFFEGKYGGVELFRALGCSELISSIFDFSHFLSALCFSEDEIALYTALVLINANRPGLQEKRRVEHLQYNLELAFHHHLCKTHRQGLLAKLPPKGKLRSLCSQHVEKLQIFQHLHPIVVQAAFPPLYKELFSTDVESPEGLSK
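Drosophila S2 cells stably expressing Gal4-DBD/mouse RORγ fusion under metallothionein promoter plus UAS-luciferase; compound 1 h, then 700 uM CuSO4 induction for 20 h at ambient temperature; inhibition read as reduced luminescence.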
Six1-Eya2 inh: Six1/Eya2 interaction inhibition; AlphaScreen GST-Six1/His-Eya2 binding, biochemical; active compounds read low; activity change, % (no concentration beside the values); hit rate 0.56% among 360,000; AID 651725; in the data active means activity change below about -65%; inconclusive means mostly about -30% to -63%; further: on the % scale 0 is the no-effect control and ±100 the full control effect
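GST-Six1 + His-Eya2 (5X stock: 250/500 nM); Tris pH 8.0, 300 mM NaCl, 0.05% BSA, 0.02% Tween 20; GSH donor/Ni acceptor beads; 1 h 37 °C dark; AlphaScreen readout.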
VP16 counter: inhibits Gal4-VP16 luciferase reporter, ROR gamma counter-screen | Potency, µM (series often up to 53.6 µM), without a hit: top-dose activity, negative = inhibition, usual class: inhibitors | Drosophila S2 Gal4-VP16 UAS-luciferase, luminescence, 20 h | hit rate 3.5% among 310,000;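 further: Gal4-VP16 expression switched on by copper sulfate through the metallothionein promoter; potency means the concentration at half of the fitted maximal effect; on the % scale 0 is the no-effect control and ±100 the full control effect; nearly all actives have a fitted effect of over 50% in size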
CtBP-E1A inh: inhibitors of CtBP/E1A interaction; AlphaScreen GST-E1A/His-CtBP binding, 1536-well; active compounds read low; activity change, % (concentration not given with the values); hit rate 0.49% among 340,000; AID 651724; in the data active means activity change below about -65%; inconclusive means mostly about -30% to -63%; further: on the % scale 0 is the no-effect control and ±100 the full control effect
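Protein mix (5X: 125 nM each GST-E1A, His-CtBP) was incubated with pinned compound 2 h at 37 deg C in dark, in 50 mM Tris pH 8.0 buffer with 300 mM NaCl. Glutathione donor and nickel acceptor beads followed; AlphaScreen signal read after 1 h.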
An asterisk follows results filed as active; [ ] = remark or other dose. Shown are actives, neighbours in structure and some others; about 5.4% of the full set was active somewhere. Unless noted, the call rests on the fitted dose curve; in most records, active means well fitted curve in the direction sought with a large enough effect; inconclusive means small, poorly fitted or top-dose-only effect, or another doubt; inactive means no such curve, though single readings can be large; an effect the other way counts as inactive or inconclusive.

How did O=C(C1CCN(c2ncnc3c2nc2n3CCCCC2)CC1)N1CCN(c2ccccc2F)CC1 do in these assays?
p53 reactivator: -3%; RORg inh: inconclusive; Six1-Eya2 inh: -6; VP16 counter: -24%

What do the screens show for `Cc1ccc(NC(=O)CCNS(=O)(=O)c2ccc3[nH]c(=O)oc3c2)cc1C`?
p53 reactivator: -2%; RORg inh: -5%; Six1-Eya2 inh: -2; VP16 counter: 6%

Results for Cc1nc2cc(-c3ccc(Cl)cc3)nn2c(NCCN(C)C)c1C ?
p53 reactivator: 17%; RORg inh: 1.3µM*; Six1-Eya2 inh: -6; VP16 counter: 5.6µM*; CtBP-E1A inh: 0

How did COc1cccc(Oc2ccc(C(F)(F)F)cc2NC(=O)CCc2nc3ccccc3c(=O)[nH]2)c1 do in these assays?
p53 reactivator: -3%; RORg inh: 28%; Six1-Eya2 inh: -6; VP16 counter: 30%; CtBP-E1A inh: -2

What do the screens show for `CCCCn1c(O)c(N=Nc2ccccc2O)c2ccccc21`?
p53 reactivator: 40µM*; Six1-Eya2 inh: -20; CtBP-E1A inh: -17

How did NC(=S)C1COc2ccccc2O1 (configuration not stated) do in these assays?
p53 reactivator: 7%; RORg inh: 13µM*; Six1-Eya2 inh: 7; VP16 counter: -29%; CtBP-E1A inh: -3

Results for CC(C)(Sc1cc(C(C)(C)C)c(O)c(C(C)(C)C)c1)Sc1cc(C(C)(C)C)c(O)c(C(C)(C)C)c1 ?
p53 reactivator: -1%; RORg inh: -6%; Six1-Eya2 inh: -1; VP16 counter: 1%; CtBP-E1A inh: 6

How did CC(C)(C)c1ccc(C(=O)Nc2ccc(C(=O)NCc3cccnc3)cc2)cc1 do in these assays?
p53 reactivator: 2%; RORg inh: inconclusive; Six1-Eya2 inh: 1; VP16 counter: 28µM*; CtBP-E1A inh: -5

What do the screens show for `c1ccc(-c2nc3ccccn3c2NCc2ccc3c(c2)OCO3)cc1`?
p53 reactivator: 2%; RORg inh: 10µM*; Six1-Eya2 inh: -8; VP16 counter: -6%; CtBP-E1A inh: -1

How did CCC/C=C(\CCC)C(NC(=O)OCC(C)C)c1ccccc1 (configuration not stated) do in these assays?
RORg inh: 2%; VP16 counter: -4%

Results for Cc1cc(C)nc(SCC(=O)NN)n1 ?
p53 reactivator: 0%; RORg inh: 8.9µM*; Six1-Eya2 inh: 11; VP16 counter: -9%; CtBP-E1A inh: -8

What do the screens show for `CCOc1ccc(/C=N/NC(=O)c2csc(C)c2C)c(OCC)c1`?
p53 reactivator: 22%; RORg inh: 13µM*; Six1-Eya2 inh: 18; VP16 counter: -9%; CtBP-E1A inh: 0

Results for COc1ccc(NS(=O)(=O)c2cc(NC(=O)c3ccc(C)o3)ccc2N2CCCCC2)cc1 ?
p53 reactivator: -1%; RORg inh: 6.3µM*; Six1-Eya2 inh: -7; VP16 counter: 4.5µM*; CtBP-E1A inh: -1

Results for O=C(CNc1cccc2ccccc12)N/N=C/C(Br)=C/c1ccccc1 ?
p53 reactivator: 1%; RORg inh: -1%; Six1-Eya2 inh: -3; VP16 counter: -17%; CtBP-E1A inh: 8

How did Oc1cc(OCc2ccccc2)ccc1-c1[nH]ncc1-c1ccccc1 do in these assays?
p53 reactivator: -14%; RORg inh: 10µM*; Six1-Eya2 inh: -6; VP16 counter: inconclusive; CtBP-E1A inh: -4

How did CC[C@H](C)[C@H](NC(=O)CNC(=O)[C@H](CCCNC(=N)N)NC(=O)[C@H](CO)NC(=O)[C@H](C)NC(=O)[C@H](Cc1ccc(O)cc1)NC(=O)[C@H](Cc1c[nH]c2ccccc12)NC(=O)[C@H](C)NC(=O)[C@@H]1CCCN1C(=O)[C@H](CC(N)=O)NC(=O)[C@@H](NC(=O)[C@H](CC(=O)O)NC(=O)[C@@H]1CCCN1C(=O)[C@@H](NC(=O)[C@H](CCCNC(=N)N)NC(=O)[C@@H](NC(=O)[C@H](CCC(=O)O)NC(=O)[C@H](CCSC)NC(=O)[C@H](CO)NC(=O)[C@H](Cc1cnc[nH]1)NC(=O)[C@H](CCCNC(=N)N)NC(=O)[C@H](Cc1cnc[nH]1)NC(=O)[C@@H](NC(=O)[C@H](CCCNC(=N)N)NC(=O)[C@@H](N)CO)[C@@H](C)O)[C@@H](C)CC)[C@@H](C)O)[C@@H](C)CC)C(=O)N[C@@H](CCCNC(=N)N)C(=O)N1CCC[C@H]1C(=O)N[C@H](C(=O)NCC(=O)N[C@@H](CCCNC(=N)N)C(=O)N[C@@H](Cc1ccccc1)C(N)=O)C(C)C do in these assays?
RORg inh: 4%; VP16 counter: 5%

How did COC(=O)/C=C/C(=O)Nc1ccc(O)c(Cl)c1 do in these assays?
p53 reactivator: inconclusive; RORg inh: inconclusive; Six1-Eya2 inh: -3; VP16 counter: inconclusive; CtBP-E1A inh: 1

What do the screens show for `Cc1cc(C)nc(NS(=O)(=O)c2ccc(NC(=O)CSc3nc4ccccc4[nH]3)cc2)n1`?
p53 reactivator: 6%; RORg inh: 23%; Six1-Eya2 inh: -23; VP16 counter: 4µM*; CtBP-E1A inh: -16

Results for COc1ccccc1N(CC(=O)N/N=C/c1c(O)ccc2ccccc12)S(C)(=O)=O ?
p53 reactivator: 17%; RORg inh: 13µM*; Six1-Eya2 inh: -71*; VP16 counter: inconclusive; CtBP-E1A inh: inconclusive

What do the screens show for `O=C(Nc1ccc(O)cc1)N1CCOCC1`?
p53 reactivator: 5%; RORg inh: 3%; Six1-Eya2 inh: -4; VP16 counter: -7%

Results for CC(C)COc1ccc(-c2nn(-c3ccccc3)cc2C(=O)Nc2nccs2)cc1 ?
p53 reactivator: 3%; RORg inh: 2.5µM*; Six1-Eya2 inh: -1; VP16 counter: 4.5µM*; CtBP-E1A inh: -3
